# Measured values as given in the supplement of paper PMC8728848.
# The full list was thinned out, with the strongest signals kept by preference.
# B1: Epa7 (Candida glabrata), Q6DTM6_CANGB (protein)
# chain: MGSSHHHHHHSSGLVPRGSHMKDDYSSFLSNNNLGWTDPTEFPLGCSPNVTTPKNGLSMELYSYDLRKNGSYPCWDAAYLDPNYPRTGYKSHRLLAKVDGVTGNINFYYHATKGCTPEIDHLPASYNYPKPLTMTNFTMLLYGYFKPKVTGYHTFTISADDLLFVNFGAGNAFDCCKRESSADDFGNYQAYAVWGSQTAKDDLTVHLDAGLYYPIRIFFNNREYDAELSLTLKTESDSNPVIDFSDYFYSFDDTKDGCPGLVSYDTS
# Experiments:
# Assay in all cases: glycan array binding signal (z-score within array); higher = stronger binding
# Details in all cases: glycan notation: IUPAC condensed, linker removed
# Fuc(a1-2)Gal(b1-3)GalNAc = target: Fuc(a1-2)Gal(b1-3)GalNAc
# How it was run: (§1)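 Glycan array data came from 3228 arrays in the Consortium for Functional Glycomics database, and only arrays with an available protein sequence were kept. Glycan names were put into IUPAC-condensed notation, and columns mapping to the same glycan were averaged. The binding signal is a within-array Z-score, averaged across arrays of one protein sequence run at different concentrations or buffers and across linkers. A negative Z-score can be read as non-binding.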
# [1] = target: Fuc(a1-2)Gal(b1-3)GalNAc(b1-4)[Neu5Ac(a2-3)]Gal(b1-4)Glc
# How it was run: as §1
# [2] = target: Fuc(a1-2)Gal(b1-3)GlcNAc(b1-3)[Neu5Ac(a2-6)Gal(b1-4)GlcNAc(b1-6)]Gal(b1-4)Glc
# How it was run: as §1
# [3] = target: Fuc(a1-2)Gal(b1-4)GlcNAc(b1-3)Gal(b1-4)GlcNAc(b1-3)Gal(b1-4)GlcNAc
# How it was run: as §1
# [4] = target: Fuc(a1-2)Gal(b1-4)GlcNAc(b1-3)[Fuc(a1-2)Gal(b1-4)GlcNAc(b1-6)]GalNAc
# How it was run: as §1
# [5] = target: Fuc(a1-2)Gal(b1-4)[Fuc(a1-3)]GlcNAc(b1-3)GalNAc
# How it was run: as §1
# [6] = target: Fuc(a1-2)Gal6S(b1-4)GlcNAc
# How it was run: as §1
# Fuc(a1-2)[Gal(a1-3)]Gal = target: Fuc(a1-2)[Gal(a1-3)]Gal
# How it was run: as §1
# [7] = target: Fuc(a1-2)[Gal(a1-3)]Gal(b1-4)GlcNAc(b1-2)Man(a1-3)[Fuc(a1-2)[Gal(a1-3)]Gal(b1-4)GlcNAc(b1-2)Man(a1-6)]Man(b1-4)GlcNAc(b1-4)[Fuc(a1-6)]GlcNAc
# How it was run: as §1
# [8] = target: Fuc(a1-2)[Gal(a1-3)]Gal(b1-4)GlcNAc(b1-3)[Fuc(a1-2)[Gal(a1-3)]Gal(b1-4)GlcNAc(b1-6)]GalNAc
# How it was run: as §1
# [9] = target: Fuc(a1-2)[GalNAc(a1-4)]Gal(b1-4)GlcNAc
# How it was run: as §1
# [10] = target: Fuc(a1-3)[Gal(b1-4)]GlcNAc(b1-3)GalNAc
# How it was run: as §1
# [11] = target: Gal(a1-3)Gal(b1-4)[Fuc(a1-3)]GlcNAc
# How it was run: as §1
# Gal(b1-3)Gal = target: Gal(b1-3)Gal
# How it was run: as §1
# Gal(b1-3)Gal(b1-4)GlcNAc = target: Gal(b1-3)Gal(b1-4)GlcNAc
# How it was run: as §1
# [12] = target: Gal(b1-3)GalNAc(a1-3)[Fuc(a1-2)]Gal(b1-4)Glc
# How it was run: as §1
# [13] = target: Gal(b1-3)GalNAc(a1-3)[Fuc(a1-2)]Gal(b1-4)GlcNAc
# How it was run: as §1
# Gal(b1-3)GalNAc(b1-3)Gal = target: Gal(b1-3)GalNAc(b1-3)Gal
# How it was run: as §1
# [14] = target: Gal(b1-3)GalNAc(b1-3)Gal(a1-4)Gal(b1-4)Glc
# How it was run: as §1
# [15] = target: Gal(b1-3)GalNAc(b1-4)Gal(b1-4)Glc
# How it was run: as §1
# [16] = target: Gal(b1-3)GalNAc(b1-4)[Neu5Ac(a2-3)]Gal(b1-4)Glc
# How it was run: as §1
# Gal(b1-3)GlcNAc = target: Gal(b1-3)GlcNAc
# How it was run: as §1
# [17] = target: Gal(b1-3)GlcNAc(b1-3)Gal(b1-3)GlcNAc
# How it was run: as §1
# [18] = target: Gal(b1-3)[GlcNAc(b1-6)]GalNAc
# How it was run: as §1
# [19] = target: Gal(b1-3)[Neu5Ac(a2-6)]GalNAc
# How it was run: as §1
# Gal(b1-4)Glc = target: Gal(b1-4)Glc
# How it was run: as §1
# [20] = target: Gal(b1-4)GlcNAc(b1-3)Gal(b1-3)GlcNAc
# How it was run: as §1
# [21] = target: Gal(b1-4)GlcNAc(b1-3)Gal(b1-4)GlcNAc(b1-3)Gal(b1-4)GlcNAc(b1-3)Gal(b1-4)GlcNAc(b1-3)Gal(b1-4)GlcNAc(b1-2)[Gal(b1-4)GlcNAc(b1-3)Gal(b1-4)GlcNAc(b1-3)Gal(b1-4)GlcNAc(b1-3)Gal(b1-4)GlcNAc(b1-3)Gal(b1-4)GlcNAc(b1-6)]Man(a1-6)[Gal(b1-4)GlcNAc(b1-3)Gal(b1-4)GlcNAc(b1-3)Gal(b1-4)GlcNAc(b1-3)Gal(b1-4)GlcNAc(b1-3)Gal(b1-4)GlcNAc(b1-2)Man(a1-3)]Man(b1-4)GlcNAc(b1-4)[Fuc(a1-6)]GlcNAc
# How it was run: as §1
# [22] = target: Gal(b1-4)GlcNAc(b1-3)[Gal(b1-4)GlcNAc(b1-6)]GalNAc
# How it was run: as §1
# [23] = target: Gal(b1-4)GlcNAc(b1-6)Gal(b1-4)GlcNAc
# How it was run: as §1
# [24] = target: Gal(b1-4)GlcNAc(b1-6)[Gal(b1-3)]GlcNAc
# How it was run: as §1
# Gal6P(b1-4)GlcNAc = target: Gal6P(b1-4)GlcNAc
# How it was run: as §1
# GalNAc(b1-3)Gal = target: GalNAc(b1-3)Gal
# How it was run: as §1
# [25] = target: GalNAc(b1-3)Gal(a1-4)Gal(b1-4)GlcNAc
# How it was run: as §1
# GalNAc(b1-4)Gal(b1-4)Glc = target: GalNAc(b1-4)Gal(b1-4)Glc
# How it was run: as §1
# [26] = target: GlcNAc(a1-4)Gal(b1-4)GlcNAc(b1-3)Gal(b1-4)Glc
# How it was run: as §1
# [27] = target: GlcNAc(a1-4)Gal(b1-4)GlcNAc(b1-3)Gal(b1-4)GlcNAc(b1-3)Gal(b1-4)GlcNAc
# How it was run: as §1
# [28] = target: GlcNAc(b1-2)Gal(b1-3)GalNAc
# How it was run: as §1
# [29] = target: GlcNAc(b1-2)Man(a1-3)[GlcNAc(b1-2)Man(a1-6)]Man(b1-4)GlcNAc(b1-4)[Fuc(a1-6)]GlcNAc
# How it was run: as §1
# GlcNAc(b1-3)Fuc = target: GlcNAc(b1-3)Fuc
# How it was run: as §1
# [30] = target: GlcNAc(b1-3)Gal(b1-4)GlcNAc(b1-3)[GlcNAc(b1-3)Gal(b1-4)GlcNAc(b1-3)]GalNAc
# How it was run: as §1
# GlcNAc(b1-3)Man = target: GlcNAc(b1-3)Man
# How it was run: as §1
# GlcNAc(b1-4)GlcNAc = target: GlcNAc(b1-4)GlcNAc
# How it was run: as §1
# [31] = target: Neu5Ac(a2-3)Gal(b1-3)GalNAc(b1-4)[Neu5Ac(a2-8)Neu5Ac(a2-3)]Gal(b1-4)Glc
# How it was run: as §1
# [32] = target: Neu5Ac(a2-3)Gal(b1-3)GlcNAc(b1-3)Gal(b1-3)GlcNAc
# How it was run: as §1
# [33] = target: Neu5Ac(a2-3)Gal(b1-3)GlcNAc(b1-3)GalNAc
# How it was run: as §1
# [34] = target: Neu5Ac(a2-3)Gal(b1-3)[Fuc(a1-4)]GlcNAc(b1-3)Gal(b1-3)[Fuc(a1-4)]GlcNAc
# How it was run: as §1
# [35] = target: Neu5Ac(a2-3)Gal(b1-3)]Neu5Ac(a2-3)Gal(b1-4)]GlcNAc
# How it was run: as §1
# Neu5Ac(a2-3)Gal(b1-4)Glc = target: Neu5Ac(a2-3)Gal(b1-4)Glc
# How it was run: as §1
# [36] = target: Neu5Ac(a2-3)Gal(b1-4)[Fuc(a1-3)]GlcNAc(b1-3)Gal(b1-4)GlcNAc
# How it was run: as §1
# Neu5Ac(a2-6)Gal = target: Neu5Ac(a2-6)Gal
# How it was run: as §1
# [37] = target: Neu5Ac(a2-6)Gal(b1-4)GlcNAc(b1-2)[Neu5Ac(a2-6)Gal(b1-4)GlcNAc(b1-4)]Man(a1-3)[GlcNAc(b1-4)][Neu5Ac(a2-6)Gal(b1-4)GlcNAc(b1-2)[Neu5Ac(a2-6)Gal(b1-4)GlcNAc(b1-6)]Man(a1-6)]Man(b1-4)GlcNAc(b1-4)GlcNAc
# How it was run: as §1
# [38] = target: Neu5Ac(a2-6)Gal(b1-4)GlcNAc(b1-3)Gal(b1-4)GlcNAc
# How it was run: as §1
# [39] = target: Neu5Ac(a2-6)Gal(b1-4)GlcNAc(b1-6)[Gal(b1-3)]GalNAc
# How it was run: as §1
# [40] = target: Neu5Ac(a2-6)Gal(b1-4)GlcNAc6S
# How it was run: as §1
# [41] = target: Neu5Ac(a2-8)Neu5Ac(a2-8)Neu5Ac(a2-3)[Gal(b1-3)GalNAc(b1-4)]Gal(b1-4)Glc
# How it was run: as §1
# [42] = target: Neu5Ac(a2-8)Neu5Gc(a2-3)Gal(b1-4)GlcNAc
# How it was run: as §1
binder,measurement,setting,value
B1,glycan array binding signal (z-score),Fuc(a1-2)Gal(b1-3)GalNAc,-0.169
same,glycan array binding signal (z-score),[1],-0.072
same,glycan array binding signal (z-score),[2],-0.206
same,glycan array binding signal (z-score),[3],-0.253
same,glycan array binding signal (z-score),[4],-0.209
same,glycan array binding signal (z-score),[5],-0.027
same,glycan array binding signal (z-score),[6],-0.285
same,glycan array binding signal (z-score),Fuc(a1-2)[Gal(a1-3)]Gal,-0.213
same,glycan array binding signal (z-score),[7],-0.241
same,glycan array binding signal (z-score),[8],-0.208
same,glycan array binding signal (z-score),[9],-0.256
same,glycan array binding signal (z-score),[10],-0.19
same,glycan array binding signal (z-score),[11],-0.201
same,glycan array binding signal (z-score),Gal(b1-3)Gal,2.85
same,glycan array binding signal (z-score),Gal(b1-3)Gal(b1-4)GlcNAc,5.79
same,glycan array binding signal (z-score),[12],5.79
same,glycan array binding signal (z-score),[13],5.59
same,glycan array binding signal (z-score),Gal(b1-3)GalNAc(b1-3)Gal,11
same,glycan array binding signal (z-score),[14],4.75
same,glycan array binding signal (z-score),[15],7.99
same,glycan array binding signal (z-score),[16],4.82
same,glycan array binding signal (z-score),Gal(b1-3)GlcNAc,-0.104
same,glycan array binding signal (z-score),[17],-0.207
same,glycan array binding signal (z-score),[18],1.21
same,glycan array binding signal (z-score),[19],4.18
same,glycan array binding signal (z-score),Gal(b1-4)Glc,-0.199
same,glycan array binding signal (z-score),[20],-0.246
same,glycan array binding signal (z-score),[21],0.068
same,glycan array binding signal (z-score),[22],5.02
same,glycan array binding signal (z-score),[23],0.23
same,glycan array binding signal (z-score),[24],5.53
same,glycan array binding signal (z-score),Gal6P(b1-4)GlcNAc,-0.241
same,glycan array binding signal (z-score),GalNAc(b1-3)Gal,-0.245
same,glycan array binding signal (z-score),[25],-0.251
same,glycan array binding signal (z-score),GalNAc(b1-4)Gal(b1-4)Glc,-0.213
same,glycan array binding signal (z-score),[26],-0.234
same,glycan array binding signal (z-score),[27],-0.237
same,glycan array binding signal (z-score),[28],-0.197
same,glycan array binding signal (z-score),[29],-0.232
same,glycan array binding signal (z-score),GlcNAc(b1-3)Fuc,-0.233
same,glycan array binding signal (z-score),[30],-0.225
same,glycan array binding signal (z-score),GlcNAc(b1-3)Man,-0.232
same,glycan array binding signal (z-score),GlcNAc(b1-4)GlcNAc,-0.23
same,glycan array binding signal (z-score),[31],-0.06
same,glycan array binding signal (z-score),[32],-0.256
same,glycan array binding signal (z-score),[33],-0.21
same,glycan array binding signal (z-score),[34],-0.196
same,glycan array binding signal (z-score),[35],-0.228
same,glycan array binding signal (z-score),Neu5Ac(a2-3)Gal(b1-4)Glc,-0.257
same,glycan array binding signal (z-score),[36],-0.189
same,glycan array binding signal (z-score),Neu5Ac(a2-6)Gal,-0.228
same,glycan array binding signal (z-score),[37],-0.234
same,glycan array binding signal (z-score),[38],-0.258
same,glycan array binding signal (z-score),[39],1.19
same,glycan array binding signal (z-score),[40],-0.257
same,glycan array binding signal (z-score),[41],0.014
same,glycan array binding signal (z-score),[42],-0.241
